About 83,000 compounds went through this panel and 20% of them were active in at least one assay; those are over-represented in the sample as a whole.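 Assay: single dose, 48 h. Readout: percent growth (0 = no net growth; negative = cell death). Active: <10.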 Unmarked numbers belong to inactive results. Activity calls are given as the source filed them.

For the assay, the system named is HL-60(TB) leukemia. Put plainly: NCI-60 one-dose screen, 48 h (100 = growth as untreated, 0 = no growth, -100 = all killed). Particulars: 10 µM unless noted.
In the case of `Cc1ccc(C(=O)Nc2ccc(CN3CCN(C)CC3)c(C(F)(F)F)c2)cc1C#Cc1cnc2cccnn12`, the growth is -71.9% (active).
`O=C(Nc1ccccc1-c1nc2ccccc2c(=O)[nH]1)c1cc2ccccc2[nH]1`: the growth is 65.5%.
The same measure for `O=C1CC(N2C(=O)/C(=C/C(Cl)=C\c3ccc([N+](=O)[O-])cc3)SC2=S)C(=O)N1c1ccc(O)cc1` (stereo not given): -18.7% (active); for `CCOC(=O)c1cc2c(n1C)-c1nc(NC(C)=O)sc1CCC2`: 102%; for `NC(=O)c1c(Nc2ccccc2)nn2cc(-c3nc4ccccc4s3)c(N)nc12`: 101%.
The same measure for `Nc1nc(N)c2c(n1)NC(c1ccc(F)cc1)C1CCc3ccccc3C1=N2` (stereo not given): 16.5%; for `C1Cc2onc(-c3noc4c3CCC4)c2C1`: 103%.
Then `COc1cc2cc(Oc3ccc(NC(=O)Nc4cccc(C(F)(F)F)c4)cc3)c(C)nc2cc1OCCN1CCCCC1`, with -51.9% (active).
With `COC(=O)c1cc(=O)nc(N/N=C/c2ccc(C)cc2)s1`, the growth is 105%.
For `C[C@]1(O)CC(=O)[C@]2(O)C3=C(C=C[C@]2(O)C1)C(=O)c1c(O)cccc1C3=O`, the growth was -43.8% (active).
For the compound `Cc1ccccc1NC(=O)c1cc2ccccc2cc1O`, the growth was 0.175% (active).
Then `COc1cc(/C=C2\CN(S(=O)(=O)c3ccc(C)cc3)C/C(=C\c3cc(CN4CCCCC4)c(O)c(OC)c3)C2=O)cc(CN2CCCCC2)c1O`, with -37.2% (active); and `Cn1ccc(=O)c(S(N)(=O)=O)c1`, with 96.4%.
For `CC(C)(C)OC(=O)N1C=C/C(=C\Cn2cc(-c3ccccc3)nn2)CC1`, the growth is 75.7%.
Take `Cc1cc(N(CCNc2ccnc3cc(Cl)ccc23)Cc2ccc3c(c2)OCO3)nc(N2CCN(C)CC2)n1`: the growth was -57.8% (active).
For the compound `CCNCCCn1c2c(c3ccc(Cl)cc3c1=O)C(=O)c1cc(OC)cnc1-2`, the growth was -42.9% (active).
Take `COc1ccccc1NC(=O)OCC12COCN1COC2`: the growth is 102%.
With `Cc1ccc(C2=N[C@H]3CCC[C@@H]3N(c3ccccc3)C(C(Cl)Cl)=N2)cc1`, the growth is 93.2%.
The same measure for `O=c1cc(-c2ccccc2)[nH]n1-c1nc2ccccc2[nH]1`: 11%; for `COc1cc(C2CC(=O)Nc3c2cc(Br)c2ccccc32)cc(Br)c1OC` (stereo not given): -2.09% (active); for `COc1ccc(-c2nc3ccc(-c4nc5ccc(N6CCN(C)CC6)cc5[nH]4)cc3[nH]2)cc1OC`: 49.1%.
Take `CCNCCNc1cc(-c2ccc(F)cc2)c(C#N)c2nc3ccccc3n12`: the growth is -48.8% (active).
As for `CC(=O)Nc1c(Cl)cc2c(c1Cl)Cc1ccccc1-2`, the growth was 99.7%.
With `O=C1/C(=C/N2N=C(c3ccc4ccccc4c3)CC2c2ccccc2O)SC(=S)N1c1cccnc1` (stereo not given), the growth is -15.3% (active).
On to `COc1ccc2c(-c3ccc(F)cc3)c(C#N)c(=NC(C)=O)oc2c1`, for which the growth is -17.4% (active).
Then `CS(=O)(=O)c1ccc(NC(=O)c2ccccc2)nc1`, with 67.5%; and `COc1ccc(C(=O)C2C(C#N)C(C#N)C3C=Cc4ccccc4N32)cc1` (stereo not given), with -7.91% (active).
For `CCn1nc(C#Cc2c(C)ccc3c(Nc4ccc(Cl)cc4)nccc23)c2c(N)ncnc21`, the growth is -16% (active).
Then `CN1CCN(Cc2ccc(NC(=O)c3cncc(C#Cc4nc(N)nc5[nH]ncc45)c3)cc2C(F)(F)F)CC1`, with 1.4% (active).
Turning to `COc1ccccc1/C=C1\COc2ccc(-c3ccccc3)cc2C1=O`, the growth is -47.8% (active).
With `Nc1[nH]nc2nc(-c3ccccc3)n3c4ccccc4nc3c12`, the growth was 97.5%.
The same measure for `CCCC(=O)Oc1ccc(/C(=C(/CC)Cc2ccccc2)c2ccc(OCCN3CCCC3)cc2)cc1`: 89.2%; for `O=C1Nc2ccccc2C12Nc1cc(Cl)ccc1S2` (stereo not given): 71.6%.
For the compound `S=C1SCN(Cc2cccs2)CN1Cc1cccs1`, the growth is 91%.
With `NS(=O)(=O)c1ccc(CCn2c(SCC(=O)N/N=C/c3cccnc3)nc3ccccc3c2=O)cc1`, the growth was 80.4%.
As for `CC1(C)N=C(N)N=C(N)N1c1cccc(CCCCc2ccccc2)c1`, the growth was -76% (active).
The same measure for `NS(=O)(=O)c1ccc(CCN=C=S)cc1`: -2.31% (active); for `CCCCCCCCN(CCCCCCCC)CCCCCCNc1cc(OC)cc2cccnc12`: 83.6%; for `O=C(CCCCl)NNc1nccc(Nc2ccc(S(=O)(=O)Nc3ccncc3)cc2)n1`: 127%.
In the case of `Nc1n[nH]c2cccc(C#Cc3cccc(C(=O)Nc4ccc(Cl)c(C(F)(F)F)c4)c3)c12`, the growth was 21%.

The values are drawn from PubChem BioAssay (NCI).
